Laboratory results as given in the supplement of paper PMC8975748.
Where a name gives a salt, the structure may show the parent alone. ± gives the standard deviation of the averaged measurements.

Columns and labels:
[1] = tested on: Saccharomyces cerevisiae BY4741 SeMeCo community; test: mean cell size (pixel area) (pixels); higher = larger cells; conditions: 10 µM; 24 h; SM minimal medium
In short: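 Drug was acoustically predosed into 384-well plates to a final 10 µM in SM medium, and each well received 70 µl of Saccharomyces cerevisiae BY4741 diluted to OD600 = 0.3 from an overnight preculture at OD600 = 1.0. This four-plasmid fluorescent community carries one fluorescent marker per plasmid, and each plasmid complements one auxotrophy. After 24 h, the cells were fixed with paraformaldehyde and imaged by automated confocal microscopy, and Harmony analysis yielded mean cell pixel area per well. Each value is averaged over 3 replicates. Same SeMeCo high-content imaging drug screen: Selleck FDA-approved drugs at 10 µM, 24 h in SM medium, 384-well plates, 3 replicates.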

[2] = tested on: Saccharomyces cerevisiae BY4741 SeMeCo community; test: z-score of prototroph abundance vs DMSO median; higher = larger share of this subpopulation than in DMSO controls; conditions: 10 µM; 24 h; SM minimal medium; subpopulation (auxotrophy): Prototroph
In short: (§1)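 Scoring was based on each subpopulation's abundance, expressed as a z-score against the vehicle-well median. A Saccharomyces cerevisiae BY4741 community with four plasmids, each restoring one auxotrophy and encoding a distinct fluorescent protein, was pre-grown overnight to OD600 1.0, diluted to 0.3, and added at 70 µl to 384-well plates acoustically predosed with library drugs (10 µM final). It then grew 24 h in minimal SM medium before paraformaldehyde fixation and automated confocal microscopy, with single-auxotroph fluorescent strains setting thresholds and autofluorescence correction.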

[3] = tested on: Saccharomyces cerevisiae BY4741 SeMeCo community; test: z-score of subpopulation abundance vs DMSO median, subpopulation auxotrophic for M; higher = larger share of this subpopulation than in DMSO controls; conditions: 10 µM; 24 h; SM minimal medium; subpopulation (auxotrophy): M
In short: as §1

[4] = tested on: Saccharomyces cerevisiae BY4741 SeMeCo community; test: z-score of subpopulation abundance vs DMSO median, subpopulation auxotrophic for L; higher = larger share of this subpopulation than in DMSO controls; conditions: 10 µM; 24 h; SM minimal medium; subpopulation (auxotrophy): L
In short: as §1

[5] = tested on: Saccharomyces cerevisiae BY4741 SeMeCo community; test: z-score of subpopulation abundance vs DMSO median, subpopulation auxotrophic for H; higher = larger share of this subpopulation than in DMSO controls; conditions: 10 µM; 24 h; SM minimal medium; subpopulation (auxotrophy): H
In short: as §1

[6] = tested on: Saccharomyces cerevisiae BY4741 SeMeCo community; test: z-score of subpopulation abundance vs DMSO median, subpopulation auxotrophic for LU; higher = larger share of this subpopulation than in DMSO controls; conditions: 10 µM; 24 h; SM minimal medium; subpopulation (auxotrophy): LU
In short: as §1

[7] = tested on: Saccharomyces cerevisiae BY4741 SeMeCo community; test: z-score of subpopulation abundance vs DMSO median, subpopulation auxotrophic for LM; higher = larger share of this subpopulation than in DMSO controls; conditions: 10 µM; 24 h; SM minimal medium; subpopulation (auxotrophy): LM
In short: as §1

[8] = tested on: Saccharomyces cerevisiae BY4741 SeMeCo community; test: z-score of subpopulation abundance vs DMSO median, subpopulation auxotrophic for HU; higher = larger share of this subpopulation than in DMSO controls; conditions: 10 µM; 24 h; SM minimal medium; subpopulation (auxotrophy): HU
In short: as §1

[9] = tested on: Saccharomyces cerevisiae BY4741 SeMeCo community; test: z-score of subpopulation abundance vs DMSO median, subpopulation auxotrophic for UM; higher = larger share of this subpopulation than in DMSO controls; conditions: 10 µM; 24 h; SM minimal medium; subpopulation (auxotrophy): UM
In short: as §1

[10] = tested on: Saccharomyces cerevisiae BY4741 SeMeCo community; test: z-score of subpopulation abundance vs DMSO median, subpopulation auxotrophic for HL; higher = larger share of this subpopulation than in DMSO controls; conditions: 10 µM; 24 h; SM minimal medium; subpopulation (auxotrophy): HL
In short: as §1

[11] = tested on: Saccharomyces cerevisiae BY4741 SeMeCo community; test: z-score of subpopulation abundance vs DMSO median, subpopulation auxotrophic for HLM; higher = larger share of this subpopulation than in DMSO controls; conditions: 10 µM; 24 h; SM minimal medium; subpopulation (auxotrophy): HLM
In short: as §1

[12] = tested on: Saccharomyces cerevisiae BY4741 SeMeCo community; test: z-score of subpopulation abundance vs DMSO median, subpopulation auxotrophic for HUM; higher = larger share of this subpopulation than in DMSO controls; conditions: 10 µM; 24 h; SM minimal medium; subpopulation (auxotrophy): HUM
In short: as §1

[13] = tested on: Saccharomyces cerevisiae BY4741 SeMeCo community; test: z-score of subpopulation abundance vs DMSO median, subpopulation auxotrophic for LUM; higher = larger share of this subpopulation than in DMSO controls; conditions: 10 µM; 24 h; SM minimal medium; subpopulation (auxotrophy): LUM
In short: as §1

[14] = tested on: Saccharomyces cerevisiae BY4741 SeMeCo community; test: z-score of subpopulation abundance vs DMSO median, subpopulation auxotrophic for U; higher = larger share of this subpopulation than in DMSO controls; conditions: 10 µM; 24 h; SM minimal medium; subpopulation (auxotrophy): U
In short: as §1

[15] = tested on: Saccharomyces cerevisiae BY4741 SeMeCo community; test: z-score of subpopulation abundance vs DMSO median, subpopulation auxotrophic for HM; higher = larger share of this subpopulation than in DMSO controls; conditions: 10 µM; 24 h; SM minimal medium; subpopulation (auxotrophy): HM
In short: as §1

[16] = tested on: Saccharomyces cerevisiae BY4741 SeMeCo community; test: z-score of subpopulation abundance vs DMSO median, subpopulation auxotrophic for HLUM; higher = larger share of this subpopulation than in DMSO controls; conditions: 10 µM; 24 h; SM minimal medium; subpopulation (auxotrophy): HLUM
In short: as §1

SMILES	mean cell size [1]	z-score of prototroph abundance [2]	z-score of subpopulation abundance [3]	z-score of subpopulation abundance [4]	z-score of subpopulation abundance [5]	z-score of subpopulation abundance [6]	z-score of subpopulation abundance [7]	z-score of subpopulation abundance [8]	z-score of subpopulation abundance [9]	z-score of subpopulation abundance [10]	z-score of subpopulation abundance [11]	z-score of subpopulation abundance [12]	z-score of subpopulation abundance [13]	z-score of subpopulation abundance [14]	z-score of subpopulation abundance [15]	z-score of subpopulation abundance [16]
CC[C@H](Nc1ncnc2[nH]cnc12)c1nc2cccc(F)c2c(=O)n1-c1ccccc1 [Idelalisib (CAL-101, GS-1101)]	12.58 ± 0.07	-0.14	-0.54	-0.49	0.31	0.5	-0.23	0.68	0.34	-1.05	0.08	-0.4	0.11			
COc1cc(C(C)=O)ccc1OCCCN1CCC(c2noc3cc(F)ccc23)CC1 [Iloperidone]		-0.06	0.33	0.2	0.05	-0.41		-0.38	-0.39	0.55	0.44	-0.98	0.9	-0.16	0.05	-0.49
COc1ccc2cc3[n+](cc2c1OC)CCc1cc2c(cc1-3)OCO2 [Berberine Sulfate]	12.3 ± 0.28		0.74	-1.84	-0.31	-0.21		0.8	0.73	-0.5	0.13	0.71	-0.27	1.36	0.24	-0.34
CC[N+](CC)(CC)CCOc1cccc(OCC[N+](CC)(CC)CC)c1OCC[N+](CC)(CC)CC [Gallamine Triethiodide]	12.6 ± 0.14	0.05	0.42	-0.79	-0.16	0.16	-0.42	0.25	0.33	-1.15	-0.27	0.25	-0.03	0.76		-0.08
COc1cccc2c1C(=O)c1c(O)c3c(c(O)c1C2=O)C[C@@](O)(C(=O)CO)C[C@@H]3O[C@H]1C[C@H](N)[C@H](O[C@@H]2CCCCO2)[C@H](C)O1 [Pirarubicin]	12.3 ± 0.17	2.14	-12	0.11	-1.05	4.15		4	-3.46	0.37	-1.27	-1.83	-0.26		-5.17	1.36
CCc1c2c(nc3ccc(OC(=O)N4CCC(N5CCCCC5)CC4)cc13)-c1cc3c(c(=O)n1C2)COC(=O)[C@]3(O)CC [Irinotecan HCl Trihydrate]	12.5 ± 0.15	-0.17	1.27	-0.66		-0.66	0.19	-0.6	-0.07		0.91	0.52	0.14	-0.91	0.47	
N#CC(c1ccc(Cl)cc1)c1c(Cl)cc(-n2ncc(=O)[nH]c2=O)cc1Cl (configuration not stated) [Diclazuril]	12.52 ± 0.088		0.92	-0.07	-0.16	-0.92	-0.81	-0.93	-1.39	-0.28	0.16		-0.7	-1.07	-0.31	0.35
